Where “and” joins values, the source holds several entries; their conditions need not be identical. Equal entries are not always repeated. Hit rate of the full screen: of about 5,500 compounds, about 2,000 (36%) were called active. Roughly 18% stayed inconclusive and do not appear here. Cut-off read from the data, not from the text of the source: active = normalized growth mostly below about 0.91 (no sharp cut-off); inconclusive = no clear call, values can overlap the other calls; inactive = mostly above about 0.92. The list shows a part of the results.
Test: chemical genetic growth profiling, strain panel (AID 1159580);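 note: tested at 20 µM; growth read once vehicle control cultures reached saturation at 30 °C; 1 = growth at the plate median or of vehicle wells; lower values mean less growth of the strain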
Details: S. cerevisiae deletion strains, growth OD

Measured: normalized growth

CC(=O)O[C@H]1CC[C@]2(C)C3CC[C@@]4(C)C(CC5O[C@@]6(CCC(C)CO6)[C@@H](C)C54)C3CC[C@@H]2C1 (stereo not given in full)
inactive: locus YAL021C, strain ccr4, stronger effect = lower value 1.02 | locus YAL026C, strain drs2, stronger effect = lower value 1.02 | locus YAL030W, strain snc1, stronger effect = lower value 1.01 | locus YBL061C, strain skt5, stronger effect = lower value 1.01 | locus YBR009C, strain hhf1, stronger effect = lower value 1.03 | locus YBR021W, strain FUR4, stronger effect = lower value 0.996 | locus YBR023C, strain chs3, stronger effect = lower value 1.01 | locus YBR171W, strain sec66, stronger effect = lower value 1.03 | locus YBR229C, strain ROT2, stronger effect = lower value 0.99 | locus YBR231C, strain swc5, stronger effect = lower value 1 | locus YBR279W, strain paf1, stronger effect = lower value 1.01 | locus YCL011C, strain gbp2, stronger effect = lower value 1 | locus YCL016C, strain dcc1, stronger effect = lower value 1.01 | locus YCL029C, strain bik1, stronger effect = lower value 0.993 | locus YCL069W, strain vba3, stronger effect = lower value 1.02 | locus YCR088W, strain abp1, stronger effect = lower value 1.02 | locus YDL005C, strain med2, stronger effect = lower value 1.03 | locus YDL035C, strain GPR1, stronger effect = lower value 1.03 | locus YDL040C, strain nat1, stronger effect = lower value 1 | locus YDL074C, strain BRE1, stronger effect = lower value 1.02 | locus YDL101C, strain DUN1, stronger effect = lower value 0.986 | locus YDL185W, strain tfp1, stronger effect = lower value 0.986 | locus YDL192W, strain arf1, stronger effect = lower value 0.997 | locus YDR001C, strain nth1, stronger effect = lower value 1.01 | locus YDR069C, strain doa4, stronger effect = lower value 1.01 | locus YDR101C, strain arx1, stronger effect = lower value 0.992 | locus YDR137W, strain rgp1, stronger effect = lower value 1.04 | locus YDR159W, strain sac3, stronger effect = lower value 1.01 | locus YDR162C, strain NBP2, stronger effect = lower value 1.02 | locus YDR195W, strain ref2 1.03 | locus YDR297W, strain sur2, stronger effect = lower value 1 | locus YDR318W, strain mcm21, stronger effect = lower value 0.997 | locus YDR334W, strain swr1, stronger effect = lower value 1.03 | locus YDR335W, strain msn5, stronger effect = lower value 1.02 | locus YDR388W, stronger effect = lower value 0.991 | locus YDR392W, strain spt3, stronger effect = lower value 1.03 | locus YDR502C, strain sam2, stronger effect = lower value 0.977 | locus YEL003W, strain gim4, stronger effect = lower value 1.03 | locus YEL037C, strain rad23, stronger effect = lower value 1.02 | locus YEL061C, strain CIN8 (second series), stronger effect = lower value 1.05 | locus YEL061C, strain CIN8, stronger effect = lower value 1 | locus YER015W, strain faa2, stronger effect = lower value 1.01 | locus YER016W, strain bim1, stronger effect = lower value 1 | locus YER110C, stronger effect = lower value 0.991 | locus YER111C, strain swi4, stronger effect = lower value 1.02 | locus YER155C, strain BEM2 (second series), stronger effect = lower value 1.04 | locus YER155C, strain BEM2, stronger effect = lower value 0.975 | locus YER167W, strain BCK2, stronger effect = lower value 0.998 | locus YFR010W, strain ubp6, stronger effect = lower value 1.01 | locus YGL078C, strain dbp3, stronger effect = lower value 0.98 | locus YGL167C, strain pmr1, stronger effect = lower value 1 | locus YGL173C, strain kem1, stronger effect = lower value 1.01 | locus YGL227W, strain vid30, stronger effect = lower value 1.02 | locus YGL240W, strain doc1, stronger effect = lower value 1.02 | locus YGL248W, strain PDE1, stronger effect = lower value 0.985 | locus YGL253W, strain hxk2, stronger effect = lower value 1.01 | locus YGR135W, strain pre9, stronger effect = lower value 0.97 | locus YGR229C, strain SMI1, stronger effect = lower value 1.08 | locus YGR252W, strain gcn5, stronger effect = lower value 0.949 | locus YHR013C, strain ard1, stronger effect = lower value 1.01 | locus YHR027C, strain rpn1, stronger effect = lower value 1.02 | locus YHR030C, strain SLT2, stronger effect = lower value 0.989 and 0.998 | locus YHR079C, strain IRE1 (second series), stronger effect = lower value 0.989 | locus YHR079C, strain IRE1, stronger effect = lower value 1.01 | locus YHR094C, strain hxt1, stronger effect = lower value 0.996 | locus YHR129C, strain ARP1, stronger effect = lower value 0.996 | locus YHR142W, strain chs7, stronger effect = lower value 1.03 | locus YHR200W, strain rpn10, stronger effect = lower value 0.989 | locus YIL066C, strain RNR3, stronger effect = lower value 1.01 | locus YIL073C, strain SPO22, stronger effect = lower value 1.06 | locus YIL125W, strain kgd1, stronger effect = lower value 1 | locus YIR030C, strain dcg1, stronger effect = lower value 0.992 | locus YJL092W, strain hpr5, stronger effect = lower value 1.03 | locus YJL095W, strain BCK1 (second series), stronger effect = lower value 1 | locus YJL095W, strain BCK1, stronger effect = lower value 0.987 and 1.01 | locus YJL115W, strain asf1, stronger effect = lower value 1.01 | locus YJL129C, strain trk1, stronger effect = lower value 1.03 | locus YJL134W, strain LCB3, stronger effect = lower value 0.987 | locus YJL154C, strain vps35, stronger effect = lower value 1.01 | locus YJL164C, strain tpk1, stronger effect = lower value 1.01 | locus YJL166W, strain qcr8, stronger effect = lower value 1.01 | locus YJL168C, strain set2, stronger effect = lower value 0.993 | locus YJL187C, strain SWE1 (second series), stronger effect = lower value 0.975 | locus YJL187C, strain SWE1, stronger effect = lower value 1.01 | locus YJR043C, strain POL32, stronger effect = lower value 1.01
